# Laboratory results from PubChem BioAssay (NCATS).
# Inconclusive results are not listed. Where a call stands in place of a potency, no number is given. The source made the active and inactive calls. Unless noted, calls follow the shape of the dose curve; as a rule, active = well fitted curve in the direction sought with a large enough effect; inconclusive = small, poorly fitted or top-dose-only effect, or another doubt; inactive = no such curve, though single readings can be large; an effect the other way counts as inactive or inconclusive.
# What was measured:
# [1] = target: D(1A) dopamine receptor (Homo sapiens) (UniProt P21728); assay: HTS Assay for Allosteric Agonists of the Human D1 Dopamine Receptor: Primary Screen for Antagonists (AID 488983);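 also: calcium flux response to an EC80 dopamine challenge measured with no-wash dye; nearly all actives have a fitted effect of over 65% in size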; also: potency is read from the fitted curve at half-maximal effect
# Summary of the method: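 Cells are induced with tetracycline and incubated overnight at 30 C, then loaded with calcium dye for 30 to 90 minutes at room temperature. Compound addition is followed by a 180 s read, then an EC80 dopamine addition and another 180 s read.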
# [2] = Validation screen for small molecules that induce genotoxicity in human embryonic kidney (HEK293T) cells expressing luciferase-tagged ELG1 (AID 493106); also: potency is read from the fitted curve at half-maximal effect
# Summary of the method: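 Luminescence from an ELG1-luciferase fusion serves as the read-out, rising when genetic stress elevates ELG1 protein. HEK293T reporter cells (2,000 per well) received 23 nL compound, incubated 16 hr at 37 °C, then ONE-Glo for 30 min at room temperature.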
# [3] = target: ATPase family AAA domain-containing protein 5 (Homo sapiens) (UniProt Q96QE3); assay: Validation screen for small molecules that inhibit ELG1-dependent DNA repair in human embryonic kidney (HEK293T) cells expressing luciferase-tagged ELG1 (AID 493107); also: nearly all actives have a fitted effect of over 70% in size; also: potency is read from the fitted curve at half-maximal effect
# Summary of the method: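 Luminescence from ONE-Glo, developed 30 min at room temperature, served as read-out of ELG1-luciferase levels. Beforehand, reporter HEK293T cells received 5-fluorouridine plus test compound for 16 hr at 37 °C.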
# [4] = target: Thyrotropin-releasing hormone receptor (Homo sapiens) (UniProt P34981); assay: qHTS for Small Molecule Agonists and Allosteric Enhancers of Human TRH Receptor: Validation Screen for Agonists (AID 493127;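 active = calcium activation more than 3 SD above the typical response in the agonist read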;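 also: intracellular calcium rise by fluo-8 fluorescence before TRH EC20 addition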); details: TRH receptor agonist cell assay; at 2 µM; stronger effect = higher value
# Summary of the method: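 Cells 2000/well, 10% FCS, 18 h 33.5C/5% CO2 → fluo-8 Ca dye, RT 30 min–1.5 h → FDSS baseline 10 × 1 s → compound added → 230 cycles (1 s/cycle) agonist mode. TRH controls.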
# [5] = Nrf2 qHTS screen for inhibitors: Validation (AID 493153; active = well fitted inhibition curve with a large enough effect in the main read-out, with a control signal flat, not every such curve was filed as active); details: Potency: luciferase luminescence; viability change: measured here: cytotoxicity max response
# Summary of the method: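 Luminescence from an ARE-firefly luciferase reporter in A549 cells gives Nrf2 inhibition; an earlier CellTiter-Fluor fluorescent read flags cytotoxicity. Cells in 5% FBS OPTI-MEM received compound dilution series for 18-24 h at 37°C.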
# [6] = qHTS for Inhibitors of Cell Surface uPA Generation: Validation Assay (AID 493164)
# Summary of the method: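 RAW 264.7 cells (4000/well) were plated overnight, then exposed for 18 h at 37 C, 5% CO2 to compounds in a 7-point 1:5 titration (2.45 nM–38.3 uM final). Intracellular ATP was read by ATP-Lite luminescence.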
# [7] = target: Galactokinase (Homo sapiens) (UniProt P51570); assay: qHTS Validation Assay for Inhibitors of Human Galactokinase (GALK) (AID 493189)
# Summary of the method: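 5 nM GALK / 100 uM galactose / 35 uM ATP, 20 mM HEPES pH8.0, 5 mM MgCl2, 60 mM NaCl, 1 mM DTT, 0.01% BSA (final). RT 1 h; Kinase-Glo Plus luminescence.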
# [8] = target: D(1A) dopamine receptor (Homo sapiens) (UniProt P21728); assay: HTS Assay for Allosteric Agonists of the Human D1 Dopamine Receptor: Primary Screen for Potentiators (AID 488982)
# Summary of the method: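 Calcium flux in an inducible, force-coupled HEK293 Trex D1 line (overnight at 30 C): agonist mode is the 180 s kinetic read after compound; potentiator mode is the following 180 s read after dopamine at EC20.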
# [9] = target: Tyrosyl-DNA phosphodiesterase 1 (Homo sapiens) (UniProt Q9NUW8); assay: Confirmation Assay for Inhibitors of Tyrosyl-DNA Phosphodiesterase (TDP1) (AID 489007); details: recombinant human TDP1 enzymatic activity, dose-response; also: potency is read from the fitted curve at half-maximal effect; nearly all actives have a fitted effect of over 40% in size
# Summary of the method: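 Tdp1 1 nM + cpd, 15 min RT; add biotin/phosphotyrosine-FITC oligo 15 nM, 5 min RT; add AS donor/acceptor beads 10 ug/ml, 10 min RT; read AlphaScreen. No-enzyme wells = max signal.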
# [10] = target: ATP-dependent 6-phosphofructokinase (Trypanosoma brucei brucei) (UniProt O15648); assay: qHTS Assay to Find Inhibitors of T. brucei phosphofructokinase: hit validation (AID 492961);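 also: luminescence reports ADP formed as PFK phosphorylates fructose-6-phosphate with ATP; series mostly up to about 51 µM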
# Summary of the method: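 ADP-Glo luminescence read-out of ADP formed by 1.25 nM PFK from 0.1 mM ATP and 0.5 mM F6P (TEA pH 8.0, 45 min, RT). Compounds titrated; activity normalized to no-enzyme and full-enzyme controls.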
# Sequence of ATP-dependent 6-phosphofructokinase (Trypanosoma brucei brucei) (O15648 whole entry, looked up): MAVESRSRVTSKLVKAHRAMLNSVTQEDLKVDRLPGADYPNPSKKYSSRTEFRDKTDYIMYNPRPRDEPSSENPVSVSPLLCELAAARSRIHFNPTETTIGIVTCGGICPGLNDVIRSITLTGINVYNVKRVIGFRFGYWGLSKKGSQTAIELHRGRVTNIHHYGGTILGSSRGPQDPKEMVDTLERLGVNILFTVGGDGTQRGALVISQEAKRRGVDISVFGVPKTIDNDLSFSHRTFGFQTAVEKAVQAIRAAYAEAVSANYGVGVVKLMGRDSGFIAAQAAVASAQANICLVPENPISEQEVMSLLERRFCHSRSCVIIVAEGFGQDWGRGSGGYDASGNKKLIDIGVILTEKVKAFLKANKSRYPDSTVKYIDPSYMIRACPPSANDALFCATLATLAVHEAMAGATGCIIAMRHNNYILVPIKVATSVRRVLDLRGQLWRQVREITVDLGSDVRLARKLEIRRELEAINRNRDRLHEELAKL
# Sequence of Galactokinase (Homo sapiens) (P51570 whole entry, looked up): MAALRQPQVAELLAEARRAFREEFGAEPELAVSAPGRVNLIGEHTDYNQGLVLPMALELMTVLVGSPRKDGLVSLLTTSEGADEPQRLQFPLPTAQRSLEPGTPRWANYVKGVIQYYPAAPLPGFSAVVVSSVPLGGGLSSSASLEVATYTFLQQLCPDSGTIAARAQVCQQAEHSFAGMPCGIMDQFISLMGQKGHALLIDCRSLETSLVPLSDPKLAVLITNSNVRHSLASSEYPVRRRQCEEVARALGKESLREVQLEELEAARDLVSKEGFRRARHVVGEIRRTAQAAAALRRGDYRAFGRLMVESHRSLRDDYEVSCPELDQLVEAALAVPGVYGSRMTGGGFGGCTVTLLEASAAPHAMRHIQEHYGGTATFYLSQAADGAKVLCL
# Sequence of ATPase family AAA domain-containing protein 5 (Homo sapiens) (Q96QE3 whole entry, looked up, the tested form may be a part): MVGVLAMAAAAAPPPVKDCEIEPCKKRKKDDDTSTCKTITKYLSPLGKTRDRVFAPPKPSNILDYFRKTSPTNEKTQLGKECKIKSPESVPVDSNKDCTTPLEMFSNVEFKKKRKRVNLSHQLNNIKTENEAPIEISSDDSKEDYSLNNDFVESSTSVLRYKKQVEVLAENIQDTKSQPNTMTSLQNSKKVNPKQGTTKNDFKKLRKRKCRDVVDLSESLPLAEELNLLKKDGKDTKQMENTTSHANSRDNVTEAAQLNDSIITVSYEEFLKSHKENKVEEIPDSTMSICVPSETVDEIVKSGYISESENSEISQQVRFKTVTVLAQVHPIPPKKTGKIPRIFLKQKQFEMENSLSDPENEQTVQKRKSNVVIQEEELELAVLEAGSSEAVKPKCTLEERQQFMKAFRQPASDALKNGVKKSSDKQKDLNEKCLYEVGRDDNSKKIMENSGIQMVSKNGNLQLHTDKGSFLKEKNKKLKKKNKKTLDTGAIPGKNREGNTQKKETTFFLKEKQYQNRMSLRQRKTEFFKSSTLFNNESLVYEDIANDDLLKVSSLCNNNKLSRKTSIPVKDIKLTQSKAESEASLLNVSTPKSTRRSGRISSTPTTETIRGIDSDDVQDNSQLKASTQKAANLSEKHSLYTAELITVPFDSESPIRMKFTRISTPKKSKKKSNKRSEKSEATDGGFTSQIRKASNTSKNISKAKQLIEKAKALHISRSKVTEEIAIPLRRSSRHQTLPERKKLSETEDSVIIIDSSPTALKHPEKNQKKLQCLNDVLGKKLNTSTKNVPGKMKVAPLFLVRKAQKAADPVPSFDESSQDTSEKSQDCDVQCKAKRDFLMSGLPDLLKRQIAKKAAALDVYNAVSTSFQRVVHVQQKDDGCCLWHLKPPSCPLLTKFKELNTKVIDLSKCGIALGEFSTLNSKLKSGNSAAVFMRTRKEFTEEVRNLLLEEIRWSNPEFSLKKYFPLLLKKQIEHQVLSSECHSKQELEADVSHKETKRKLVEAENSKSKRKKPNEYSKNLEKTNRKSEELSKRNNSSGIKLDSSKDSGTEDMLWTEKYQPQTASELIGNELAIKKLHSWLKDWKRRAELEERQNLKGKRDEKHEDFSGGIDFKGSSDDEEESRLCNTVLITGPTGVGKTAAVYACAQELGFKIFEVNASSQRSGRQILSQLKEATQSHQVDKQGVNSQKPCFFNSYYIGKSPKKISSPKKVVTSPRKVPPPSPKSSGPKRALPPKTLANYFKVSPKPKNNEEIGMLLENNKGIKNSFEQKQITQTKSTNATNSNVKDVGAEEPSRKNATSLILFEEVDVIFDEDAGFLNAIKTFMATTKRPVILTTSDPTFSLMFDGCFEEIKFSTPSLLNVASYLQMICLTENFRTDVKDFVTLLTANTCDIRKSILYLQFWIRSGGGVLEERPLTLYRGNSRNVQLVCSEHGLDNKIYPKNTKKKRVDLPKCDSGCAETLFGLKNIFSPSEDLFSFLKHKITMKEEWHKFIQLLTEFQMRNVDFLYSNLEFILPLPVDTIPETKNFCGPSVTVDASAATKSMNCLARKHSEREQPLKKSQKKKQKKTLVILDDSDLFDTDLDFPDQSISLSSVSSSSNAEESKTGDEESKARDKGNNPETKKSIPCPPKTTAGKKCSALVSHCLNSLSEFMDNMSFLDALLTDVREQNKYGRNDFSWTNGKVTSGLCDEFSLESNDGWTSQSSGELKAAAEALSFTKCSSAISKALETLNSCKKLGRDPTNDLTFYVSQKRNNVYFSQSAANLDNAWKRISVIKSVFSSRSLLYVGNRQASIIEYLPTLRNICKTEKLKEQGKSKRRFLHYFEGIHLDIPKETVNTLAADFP
# Sequence of D(1A) dopamine receptor (Homo sapiens) (P21728 whole entry, looked up): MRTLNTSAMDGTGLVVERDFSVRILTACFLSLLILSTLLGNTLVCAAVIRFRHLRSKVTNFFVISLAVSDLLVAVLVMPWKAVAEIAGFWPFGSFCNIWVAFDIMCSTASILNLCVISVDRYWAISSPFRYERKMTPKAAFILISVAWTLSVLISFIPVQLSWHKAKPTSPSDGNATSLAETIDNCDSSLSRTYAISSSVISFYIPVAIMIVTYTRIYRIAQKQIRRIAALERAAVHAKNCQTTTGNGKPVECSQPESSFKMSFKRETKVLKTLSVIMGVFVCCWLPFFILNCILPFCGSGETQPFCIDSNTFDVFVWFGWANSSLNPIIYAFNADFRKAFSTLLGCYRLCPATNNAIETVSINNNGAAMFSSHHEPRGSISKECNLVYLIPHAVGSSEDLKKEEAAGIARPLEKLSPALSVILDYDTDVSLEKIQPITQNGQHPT
# Sequence of Thyrotropin-releasing hormone receptor (Homo sapiens) (P34981 whole entry, looked up): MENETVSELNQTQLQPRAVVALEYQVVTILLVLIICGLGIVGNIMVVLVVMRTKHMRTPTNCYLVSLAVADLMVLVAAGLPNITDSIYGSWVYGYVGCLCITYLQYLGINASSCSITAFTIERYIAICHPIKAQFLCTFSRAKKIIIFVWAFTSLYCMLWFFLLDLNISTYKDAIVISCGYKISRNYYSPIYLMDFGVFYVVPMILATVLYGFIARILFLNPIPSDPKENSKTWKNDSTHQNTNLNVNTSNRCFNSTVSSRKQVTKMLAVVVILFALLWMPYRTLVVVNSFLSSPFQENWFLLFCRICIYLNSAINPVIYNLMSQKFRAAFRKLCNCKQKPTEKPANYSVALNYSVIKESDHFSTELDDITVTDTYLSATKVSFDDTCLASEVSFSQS
# Sequence of Tyrosyl-DNA phosphodiesterase 1 (Homo sapiens) (Q9NUW8 whole entry, looked up): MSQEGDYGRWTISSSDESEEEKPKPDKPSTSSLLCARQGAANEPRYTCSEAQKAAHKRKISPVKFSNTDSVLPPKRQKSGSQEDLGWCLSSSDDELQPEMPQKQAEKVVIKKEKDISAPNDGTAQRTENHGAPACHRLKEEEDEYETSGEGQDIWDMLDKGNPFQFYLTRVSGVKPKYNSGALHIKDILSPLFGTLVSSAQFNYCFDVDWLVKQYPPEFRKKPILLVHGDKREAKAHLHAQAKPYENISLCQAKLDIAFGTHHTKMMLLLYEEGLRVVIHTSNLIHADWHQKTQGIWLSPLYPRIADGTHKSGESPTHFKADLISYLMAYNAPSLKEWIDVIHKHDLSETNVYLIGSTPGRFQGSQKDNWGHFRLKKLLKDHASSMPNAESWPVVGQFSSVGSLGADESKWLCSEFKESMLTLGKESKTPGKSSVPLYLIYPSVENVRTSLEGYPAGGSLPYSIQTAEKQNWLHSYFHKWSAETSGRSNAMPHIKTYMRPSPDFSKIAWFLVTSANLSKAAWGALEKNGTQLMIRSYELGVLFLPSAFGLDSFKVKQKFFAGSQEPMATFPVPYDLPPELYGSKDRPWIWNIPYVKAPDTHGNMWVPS
compound,measurement,setting,value
CC(=O)SCC[N+](C)(C)C,Potency,[1],inactive
same,Potency,[2],inactive
same,Potency,[3],inactive
same,activation,[4],0.875% (inactive)
same,Potency,[5],inactive
same,viability change,[5],-2.78%
same,outcome,[6],inactive
same,Potency,[7],inactive
C[C@@H](NC(=O)/C(C#N)=C/c1ccc(O)c(O)c1)c1ccccc1,Potency,[1],inactive
same,Potency,[2],inactive
same,Potency,[3],inactive
same,activation,[4],0.938% (inactive)
same,outcome,[6],inactive
same,Potency,[7],inactive
O=C1NC(=O)/C(=C/c2ccc(-c3ccc(F)cc3O)o2)S1,Potency,[8],inactive
same,outcome,[6],inactive
CC12C(=O)OC(=O)C1(C)C1CCC2O1 (centres undefined),Potency,[1],inactive
same,Potency,[2],2.91 µM (active)
same,Potency,[3],14.6 µM (active)
same,activation,[4],-0.25% (inactive)
same,outcome,[6],inactive
same,Potency,[7],inactive
C=CC(N)CCC(=O)O (centres undefined),Potency,[1],inactive
same,Potency,[2],inactive
same,Potency,[3],inactive
same,activation,[4],-0.0625% (inactive)
same,Potency,[5],inactive
same,viability change,[5],4.81%
same,outcome,[6],inactive
same,Potency,[7],inactive
C#CCN1C(C)=C(C(=O)OC)C(c2cccc([N+](=O)[O-])c2)C(C(=O)OCC)=C1C (centres undefined),Potency,[1],inactive
same,activation,[4],-10.2% (inactive)
same,Potency,[5],inactive
same,viability change,[5],-0.517%
same,outcome,[6],inactive
same,Potency,[7],inactive
CO/N=C(\C(=O)N[C@@H]1C(=O)N2C(C(=O)O)=C(COC(C)=O)CS[C@H]12)c1csc(N)n1 (stereo in doubt),Potency,[9],7.94 µM (active)
same,activation,[4],0.688% (inactive)
same,Potency,[7],inactive
N.N.N.N.N.N.N.N.N.N.N.N.N.N.O.O.[Ru+4].[Ru+5].[Ru+5],Potency,[1],inactive
same,Potency,[2],inactive
same,outcome,[6],inactive
C=CCN1C(=O)C(CC(C)C)NC1=S (centres undefined),outcome,[10],inactive
CN=c1nc(-c2ccccc2)n(-c2ccccc2)s1,Potency,[1],11.2 µM (active)
same,activation,[4],13% (inactive)
same,outcome,[6],inactive
same,Potency,[7],inactive
Cc1nc2ccccc2n1Cc1ccc(Cl)cc1,outcome,[10],inactive
CCCCCCCCCCCCCCCCCC(=O)NCC(COP(=O)([O-])OCC[N+](C)(C)C)OCC (centres undefined),Potency,[1],12.6 µM (active)
same,activation,[4],2.19% (inactive)
same,Potency,[5],inactive
same,viability change,[5],1.48%
same,outcome,[6],inactive
same,Potency,[7],inactive
CCCCCCCCCCCCCCCCCC(=O)O,outcome,[10],inactive
COc1cc(/C=C/C(=O)N2CCN(CC(=O)N3CCCC3)CC2)cc(OC)c1OC,outcome,[10],inactive
NC(=O)C(c1ccccc1)(c1ccccc1)[C@@H]1CCN(CCc2ccc3c(c2)CCO3)C1,outcome,[10],inactive
c1ccc2sc(SN3CCOCC3)nc2c1,outcome,[10],inactive
CC1(C)S[C@@H]2[C@H](NC(=O)[C@H](NC(=O)N3CCN(S(C)(=O)=O)C3=O)c3ccccc3)C(=O)N2[C@H]1C(=O)O,outcome,[10],inactive
Cc1ccc(O)c(-n2nc3ccccc3n2)c1,outcome,[10],inactive
CC(C(=O)O)c1ccc2c(c1)[nH]c1ccc(Cl)cc12 (centres undefined),outcome,[10],inactive
O=[N+]([O-])c1ccc2c(c1)S(=O)(=O)C=C2,Potency,[1],inactive
same,outcome,[6],inactive
Nc1nc(Nc2ccccc2)nc2c1ncn2[C@@H]1O[C@H](CO)[C@@H](O)[C@H]1O,Potency,[1],inactive
same,Potency,[3],5.8 µM (active)
same,Potency,[5],inactive
same,viability change,[5],-0.505%
same,outcome,[6],inactive
Ic1ccc(N2CCN(Cc3c[nH]c4ncccc34)CC2)cc1,Potency,[1],inactive
same,Potency,[2],inactive
same,activation,[4],3.5% (inactive)
same,outcome,[6],inactive
same,Potency,[7],inactive
O=C(O)[C@H](CC(=O)N1C[C@H]2CCCC[C@H]2C1)Cc1ccccc1,outcome,[10],inactive
CCCSc1ccc2nc(NC(=O)OC)[nH]c2c1,outcome,[10],inactive
N#C/C(=C\c1ccc(-c2cc(Cl)ccc2Cl)o1)C(=O)Nc1cccc2ncccc12,Potency,[1],inactive
same,Potency,[3],16.4 µM (active)
same,outcome,[6],inactive
O=C(CCN1CCN(CCO)CC1)N1c2ccccc2Sc2ccc(C(F)(F)F)cc21,outcome,[10],inactive
Cc1[nH]cnc1CN1CCc2c(c3ccccc3n2C)C1=O,outcome,[10],inactive
Cc1ccc(C(=O)O[C@H](C(=O)O)[C@@H](OC(=O)c2ccc(C)cc2)C(=O)O)cc1 (tested in a mixture with another compound),Potency,[1],inactive
same,Potency,[3],inactive
same,activation,[4],1.25% (inactive)
same,Potency,[5],inactive
same,viability change,[5],-3.95%
same,outcome,[6],inactive
same,Potency,[7],inactive
Clc1ccc(N2CCN(Cc3cc4ccccn4n3)CC2)cc1,Potency,[1],inactive
same,Potency,[3],inactive
same,Potency,[5],inactive
same,viability change,[5],2.97%
same,outcome,[6],inactive
O=C(/C=C/c1ccccc1)NCCO,outcome,[10],inactive
Brc1c(Br)c(Br)c2n[nH]nc2c1Br,Potency,[1],inactive
same,activation,[4],0.938% (inactive)
same,outcome,[6],inactive
same,Potency,[7],inactive
CN1[C@@H]2CC[C@H]1CC(OC(c1ccccc1)c1ccccc1)C2 (some centres undefined),outcome,[10],inactive
C[N+]1(C)CCC(OC(=O)C(c2ccccc2)c2ccccc2)CC1,Potency,[1],inactive
same,Potency,[2],inactive
same,Potency,[5],inactive
same,viability change,[5],1.14%
same,outcome,[6],inactive
CC(C)ON([C@@H](C(=O)NO)C(C)C)S(=O)(=O)c1ccc(-c2ccccc2)cc1,Potency,[1],inactive
same,Potency,[2],inactive
same,outcome,[6],inactive
COc1ccc(-c2cc(=S)ss2)cc1,outcome,[10],inactive
O=C(O)Cc1ccc(-c2ccccc2)cc1,outcome,[10],inactive
CN1CCN(c2cc3c(nn2)Oc2ccccc2N3C)CC1,outcome,[10],inactive
